HSF1 activator – increases HSF-1 driven luciferase reporter signal; NIH3T3-HGL HSF-1 luciferase reporter, MG132, 8 h; 100% = twice DMSO control signal; activation, % at 9 µM; hit rate 1.7% among 300,000; AID 504408;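 active means mean replicate activation of at least 50% with a set share of replicates each reaching 50%; inconclusive means only one of those two conditions met; inactive means mean below 50% and too few replicates reaching it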;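 further: 0% = median of the neutral control wells and 100% = twice that signal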
Wnt act – activates Wnt/beta-catenin signaling in a reporter cell assay; activator, plate reader; activation, % at 9.35 µM; hit rate 1.2% among 300,000; in the data active means activation above about 30%, passing the limit was not always enough; inconclusive means no clear call, values can overlap the other calls;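 further: 0% = neutral control wells and 100% = positive control wells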
esBAF inh – inhibitors of esBAF chromatin remodeling in mouse ES cells | Bmi1-luciferase knock-in reporter, 24 h; 100% = twice the neutral-well signal | reporter increase, % at 12.5 µM | hit rate 2% among 350,000 | AID 602393; in the data active means activation above about 40%; inconclusive means no clear call, values can overlap the other calls;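 further: 0% = median of the plate's neutral control wells and 100% = double that signal; a rise in the Bmi1 reporter signal indicates esBAF inhibition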
MITF TRPM1 HTS – MITF TRPM1 promoter activation in melanoma cells | SK-MEL-5 TRPM1-promoter luciferase, 24 h; % of positive control, neutral wells = 0 | activation, % at 12.5 µM | hit rate 0.75% among 300,000;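 active means mean activation of at least 80% with every replicate also reaching 80%; inconclusive means mean reaches 80% but some replicate falls short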;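 further: 0% = neutral control wells and 100% = parthenolide positive control wells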
HSF1 inhib – HSF1 inhibition | NIH3T3-HGL HSE-luciferase, MG132-induced, luminescence 8 h; hits give low values | activity change, negative = inhibition, % at 7.5 µM (by protocol) | hit rate 0.77% among 300,000 | AID 2098;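 active means more than half of replicate wells show activity change below -50%, luminescence cut by over half; inconclusive means some wells, but at most half, below -50%; inactive means no replicate well below -50%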;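 further: luciferase reports HSF-1 transcriptional activity via heat shock element; 0% = median of DMSO wells and -100% = zero luminescence signal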
SMARCA2 activ – activators of SMARCA2 function; activation, % at 9.1 µM; MG213 cells, MMTV-luciferase reporter, dexamethasone, overnight; hit rate 1% among 370,000; in the data active means activation above about 7.8%;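 further: 0% = vehicle wells and 100% = reference activator wells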
Starred values were filed as active, the others as inactive. The list is not random: actives were taken first. Their share in the collection is about 4.3%.

Results for Cc1ccc(/C=C2\SC(=S)N(CCCC(=O)Nc3ccccn3)C2=O)cc1 ?
HSF1 activator: -71; MITF TRPM1 HTS: -79; HSF1 inhib: -67*; SMARCA2 activ: -9

What do the screens show for `CC(C)NC(=O)Nc1ccc2c(c1)CC(=O)N([C@H](C)CO)C[C@@H](C)[C@@H](CN(C)C)O2`?
esBAF inh: 0

What do the screens show for `COC(=O)c1c(N2C(=O)[C@H]3[C@@H](C2=O)[C@]2(C(=O)Nc4c(C)cccc42)N2CCC[C@@H]32)sc(C)c1C`?
HSF1 activator: -79; Wnt act: -3; MITF TRPM1 HTS: -11; HSF1 inhib: -74*; SMARCA2 activ: -4

How did O=C(c1cccc(F)c1)N1CCc2ccccc2C1 do in these assays?
HSF1 activator: 50; MITF TRPM1 HTS: 18; HSF1 inhib: 6; SMARCA2 activ: -1

What do the screens show for `COc1ccc(CN2CCNC(=O)C2CC(=O)NC2CC(C)(C)CC(C)(C)C2)cc1OC` (stereo not given)?
HSF1 activator: -79; Wnt act: 2; esBAF inh: 6; MITF TRPM1 HTS: 9; HSF1 inhib: -70*; SMARCA2 activ: -3

Results for CCn1c(C)nc2cc(C(=O)N/N=C/c3ccc(O)cc3)ccc21 ?
HSF1 activator: -32; Wnt act: 1; MITF TRPM1 HTS: 10; HSF1 inhib: -14; SMARCA2 activ: -2

What do the screens show for `NC1=NC(c2cn[nH]c2-c2cccc(F)c2)n2c(nc3ccccc32)N1` (stereo not given)?
HSF1 activator: -80; Wnt act: -1; MITF TRPM1 HTS: 4; HSF1 inhib: -75*; SMARCA2 activ: 0

How did Cc1cc(C)nc(SCc2cn3cc(Cl)ccc3n2)n1 do in these assays?
HSF1 activator: 64*; Wnt act: 3; esBAF inh: 4; MITF TRPM1 HTS: 17; HSF1 inhib: 42; SMARCA2 activ: 2

Results for Clc1ccc2[nH]c(-c3ccccc3)cc2c1 ?
esBAF inh: 60*; MITF TRPM1 HTS: 46; SMARCA2 activ: 3

What do the screens show for `CC(C)c1ccc(NCCC(=O)c2cccs2)cc1`?
HSF1 activator: -19; MITF TRPM1 HTS: 44; HSF1 inhib: -9; SMARCA2 activ: 1

How did COc1ccc(C(NC(=O)c2cc(OC)ccc2OC)c2ccccc2)cc1 (stereo not given) do in these assays?
HSF1 activator: 6; Wnt act: -2; esBAF inh: -3; MITF TRPM1 HTS: -5; HSF1 inhib: 2; SMARCA2 activ: -1

What do the screens show for `CO[C@@H]1CN(C)C(=O)c2cc(NC(=O)C3CCCC3)ccc2OC[C@@H](C)N(S(=O)(=O)c2ccc(Cl)cc2)C[C@H]1C`?
esBAF inh: 6

How did O=c1c(=Nc2ccccc2O)c(=O)c2ccccc12 do in these assays?
HSF1 activator: 55*; Wnt act: 6; MITF TRPM1 HTS: 25; HSF1 inhib: 20; SMARCA2 activ: 0

How did CCc1cccc2c(C(=O)COC(=O)c3ccccc3)c[nH]c12 do in these assays?
HSF1 activator: 44; Wnt act: -2; MITF TRPM1 HTS: 73; HSF1 inhib: 21; SMARCA2 activ: 1

Results for O=C1C(=Cc2ccncc2)CCCc2ccccc21 ?
Wnt act: 2; esBAF inh: 0; SMARCA2 activ: -4

Results for CCN(CC)CCNC(=O)c1cc2c(-c3ccc(Cl)cc3)nn(C)c2s1 ?
HSF1 activator: 14; Wnt act: -4; esBAF inh: -28; MITF TRPM1 HTS: -61; HSF1 inhib: 0; SMARCA2 activ: 11*

What do the screens show for `N/C(=N\OC(=O)c1ccncc1)c1cccc([N+](=O)[O-])c1`?
HSF1 activator: 38; Wnt act: 14; esBAF inh: 54*; HSF1 inhib: -5; SMARCA2 activ: 1

What do the screens show for `O=C(Nc1ccc(N2CCOCC2)cc1)c1ccc2ncsc2c1`?
Wnt act: 8; esBAF inh: 27; MITF TRPM1 HTS: -3; SMARCA2 activ: 0

Results for CC(C)NC(=O)N[C@@H]1CC[C@@H](CC(=O)NCCN2CCCC2)O[C@@H]1CO ?
esBAF inh: 4

Results for COc1ccc(NC(=O)c2cnn(-c3ccccc3)c2C)c(OC)c1 ?
HSF1 activator: -1; Wnt act: 1; esBAF inh: 8; MITF TRPM1 HTS: -3; HSF1 inhib: -4; SMARCA2 activ: -2

Results for c1ccc(-c2noc(C3CCCCC3)n2)nc1 ?
HSF1 activator: 30; Wnt act: 36*; esBAF inh: 1; MITF TRPM1 HTS: 72; HSF1 inhib: 5; SMARCA2 activ: 4

How did CCNC(=O)C[C@@H]1CC[C@H](NS(=O)(=O)c2ccc(F)cc2)[C@H](CO)O1 do in these assays?
esBAF inh: 1

What do the screens show for `CN(CCc1ccccn1)c1ccccc1`?
Wnt act: 11; esBAF inh: 48*; MITF TRPM1 HTS: 71; SMARCA2 activ: 0

Results for CCc1cc(C=NC2CCCCC2)c(O)s1 ?
HSF1 activator: -63; esBAF inh: 51*; HSF1 inhib: -56*; SMARCA2 activ: 5

How did Cc1ccc(Nc2ncccc2C(=O)O)cc1C do in these assays?
HSF1 activator: 18; Wnt act: 6; esBAF inh: 49*; MITF TRPM1 HTS: 1; HSF1 inhib: 1; SMARCA2 activ: 3

What do the screens show for `CC(=O)c1ccc(NC(=O)CCCN2C(=O)/C(=C/C(C)=C/c3ccccc3)SC2=S)cc1`?
HSF1 activator: 70*; MITF TRPM1 HTS: 46; HSF1 inhib: 37; SMARCA2 activ: -2

Results for O=C(NCCc1ccccc1)c1cccc(NC(=O)C2CCC2)c1 ?
Wnt act: 7; esBAF inh: 57*; MITF TRPM1 HTS: 43; SMARCA2 activ: 2

Results for COc1ccc(NC(=O)Nc2ccc3c(c2)[C@@H]2C[C@@H](CC(=O)NC4CCCCC4)O[C@H](CO)[C@@H]2O3)cc1 ?
esBAF inh: 4

What do the screens show for `CSCCC(NC(=O)CCC(=O)OCC(=O)[C@@]1(O)CCC2[C@@H]3CCC4=CC(=O)C=C[C@]4(C)C3[C@@H](O)C[C@@]21C)C(=O)O` (stereo not given in full)?
HSF1 activator: -59; Wnt act: 2; esBAF inh: 6; MITF TRPM1 HTS: 9; HSF1 inhib: -52*; SMARCA2 activ: 3

Results for Clc1ccc(-c2nsc(N3CCOCC3)n2)c(Cl)c1 ?
HSF1 activator: 62*; Wnt act: inconclusive; esBAF inh: 14; MITF TRPM1 HTS: 37; HSF1 inhib: 28; SMARCA2 activ: 6

What do the screens show for `CCC(NC(=S)NCc1ccccc1)C(=O)O` (stereo not given)?
HSF1 activator: -67; Wnt act: 0; esBAF inh: -8; MITF TRPM1 HTS: 1; HSF1 inhib: -60*; SMARCA2 activ: 0

Results for CN(Cc1ccccc1F)Cc1cc(=O)oc2cc(O)c(Cl)cc12 ?
HSF1 activator: -2; Wnt act: -2; esBAF inh: 6; MITF TRPM1 HTS: 10; HSF1 inhib: 9; SMARCA2 activ: -2

Results for C[C@H](CO)N1C[C@H](C)[C@H](CN(C)S(C)(=O)=O)OCCCC[C@H](C)Oc2ccc(NC(=O)Cc3ccccc3)cc2C1=O ?
esBAF inh: -3

Screening data: PubChem, several laboratories
